This is part of a sample that, as a whole, favours compounds with a hit. Of some 79,000 tested, about 15% had one in any assay. Unmarked numbers belong to inactive results. Active and inactive are the calls of the source. Cut-off read from the data, not from the text of the source: active = growth inhibition above about 70%; inactive = the rest.

Here are results for 41 compounds from PubChem BioAssay (NCI).

A short description of assay [1]: NCI Yeast Anticancer Drug Screen. Data for the rad50 strain (AID 155).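 Note: 0% = growth of vehicle-only cultures of the same strain.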 Conditions: S. cerevisiae rad50 strain growth inhibition; at 50.0 µM; active compounds read high. The essentials:
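Yeast carrying a defined DNA repair defect were exposed to test compounds, and growth was compared with vehicle-treated controls to give percent inhibition.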

Assay [2] is described as follows: NCI Yeast Anticancer Drug Screen. Data for the mec2-1 strain (AID 157). Conditions: S. cerevisiae mec2-1 strain, at 50.0 µM, active compounds read high. The essentials:
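Growth inhibition is read against vehicle-treated controls after compound exposure of the mec2-1 yeast strain, which is defective in DNA damage repair or cell cycle control.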

Assay [3] can be described thus: NCI Yeast Anticancer Drug Screen. Data for the sgs1 mgt1 strain (AID 161).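 Note: 0% = growth of cultures given vehicle only.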 Conditions: S. cerevisiae sgs1 mgt1 strain, at 50.0 µM, active compounds read high. The essentials: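 Compounds are added to genetically altered yeast, and growth is compared with cultures given vehicle alone to give percent inhibition.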
Assay [4] in a line: NCI Yeast Anticancer Drug Screen. Data for the cln2 rad14 strain (AID 165).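 Note: 0% = growth equal to vehicle treated cultures.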 Conditions: S. cerevisiae cln2 rad14 strain, at 50.0 µM, active compounds read high. The essentials: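 Growth inhibition, relative to vehicle-treated controls, is the read-out. The test organism is a yeast strain with defined genetic alterations, cln2 rad14.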
Assay [5] is described as follows: NCI Yeast Anticancer Drug Screen. Data for the bub3 strain (AID 167). The settings on record: S. cerevisiae bub3 mutant strain, at 50.0 µM, active compounds read high. The essentials:
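Compounds were applied to a genetically altered yeast strain carrying a cell-cycle control defect. Growth inhibition was scored against vehicle-treated controls.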

Assay [6] can be described thus: NCI Yeast Anticancer Drug Screen. Data for the mlh1 rad18 strain (AID 175). The settings on record: S. cerevisiae mlh1 rad18 strain growth inhibition; at 50.0 µM; active compounds read high. The essentials:
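Cells of a genetically altered yeast strain, deficient in DNA damage repair, were treated with compound. Their growth was then compared with that of vehicle-treated cultures to give inhibition.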

On to `O=C1c2cc3c(cc2CC12Cc1ccc4c(c1C2=O)CCCC4)CCCC3` (stereo unspecified), for which the growth inhibition in assay [1] was -3.15%; in assay [2], -4.15%; in assay [3], -10.4%; in assay [4], 3.6%; in assay [5], 7.35%; in assay [6], 9.8%.

On to `Cc1ccc(C)c(NC(=O)Oc2ccc(C(=O)OCc3ccccc3)cc2)c1`, for which the growth inhibition in assay [1] is 66.8%; in assay [2] it was 90.8% (active); in assay [3], 74.9% (active); in assay [4] it was 40.5%; in assay [5] it was 96.5% (active); in assay [6], 89.5% (active).

Regarding `O=c1[nH]c(=O)c2c(Cl)cccc2[nH]1`, the growth inhibition in assay [1] was 7.2%; in assay [2] it was 9.9%; in assay [3], 5.35%; in assay [4], -22%; in assay [5] it was -2.7%; in assay [6] it was -4.1%.

For `N#Cc1ccc[n+](Cc2c(Cl)cccc2Cl)c1`, the growth inhibition is 6.6% in assay [1]; 28.9% in assay [2]; 23.2% in assay [3]; 5.8% in assay [4]; 20.6% in assay [5]; 44.1% in assay [6].

For `C=CCN(CC=C)C(=S)NC(=O)c1ccccc1`, the growth inhibition in assay [1] was 17.8%; in assay [2], 27.8%; in assay [3] it was 53.2%; in assay [4] it was 16.9%; in assay [5], 28.3%; in assay [6], 2.25%.

For `CCOC(=O)c1nc2ccc(C(F)(F)F)cc2nc1NCc1ccc(OC)cc1`, the growth inhibition is 4.6% in assay [1]; 9.8% in assay [2]; -1.15% in assay [3]; 17.2% in assay [4]; 5.15% in assay [5]; -15.7% in assay [6].

Turning to `O=C(OCc1ccccc1)N(Cc1ccccc1)S(=O)(=O)c1ccccc1`, the growth inhibition in assay [1] is 26.1%; in assay [2] it was 34.8%; in assay [3], 14.9%; in assay [4] it was 5.5%; in assay [5] it was 13.6%; in assay [6], 0.4%.

As for `CC(C(OC(=O)C1c2ccccc2-c2ccccc21)c1ccccc1)N(C)C` (stereo unspecified), the growth inhibition was 99.5% (active) in assay [1]; 75.8% (active) in assay [2]; 99.5% (active) in assay [3]; 91.4% (active) in assay [4]; 99.4% (active) in assay [5]; 99.2% (active) in assay [6].

With `CSc1nc(NC2OC(COC(C)=O)C(OC(C)=O)C(OC(C)=O)C2OC(C)=O)c(N=C(C)C(C)=O)c(=O)n1C` (stereo unspecified), the growth inhibition was 16.2% in assay [1]; -7.75% in assay [2]; -14.2% in assay [3]; 9.7% in assay [4]; 1.2% in assay [5]; 6.95% in assay [6].

Regarding `COc1ccc(C(=O)C(C)C(O)C(=O)O)c(O)c1C` (stereo unspecified), the growth inhibition is 8.15% in assay [1]; 14.9% in assay [2]; -1.25% in assay [3]; 2% in assay [4]; -16.5% in assay [5]; 9.15% in assay [6].

As to `COC(=O)C(C#N)C1NC(=O)c2ccccc21` (stereo unspecified), the growth inhibition is 9.75% in assay [1]; -2.4% in assay [2]; 10.2% in assay [3]; 1.45% in assay [4]; -8.3% in assay [5]; 7.15% in assay [6].

With `CCCCCCCC(N)C(=O)O` (stereo unspecified), the growth inhibition in assay [1] was 0%; in assay [2], -2.55%; in assay [3], 2.25%; in assay [4], -26.2%; in assay [5] it was -10.1%; in assay [6], -12.9%.

On to `CC(C)=CCC(C)c1ccncc1` (stereo unspecified), for which the growth inhibition in assay [1] was 1.9%; in assay [2], -9.15%; in assay [3] it was 9.45%; in assay [4], -9.05%; in assay [5] it was 15%; in assay [6], 7.4%.

With `OC(CCCN1CCN2CCc3[nH]c4ccccc4c3C2C1)c1ccc(F)cc1` (stereo unspecified), the growth inhibition in assay [1] was 23.9%; in assay [2] it was -1.8%; in assay [3], 13.7%; in assay [4], 14.3%; in assay [5], 1.3%; in assay [6], 10.8%.

In the case of `COC(=O)CCc1c[nH]c2ccc(N)cc12`, the growth inhibition is -12.8% in assay [1]; -31.2% in assay [2]; -14.8% in assay [3]; 18.2% in assay [4]; -14.5% in assay [5]; -13.7% in assay [6].

With `S=C(S)N(Cc1ccccc1)Cc1ccccc1` (tested in a mixture with another compound), the growth inhibition in assay [1] is 2.85%; in assay [2] it was 0.7%; in assay [3], 3.7%; in assay [4], -18.8%; in assay [5], 12.8%; in assay [6], -2.05%.

`Cc1ccc(C(=O)NC(C)C)cc1N=NN(C)C`: the growth inhibition is -34.2% in assay [1]; -42.1% in assay [2]; -46.9% in assay [3]; 9.7% in assay [4]; -31.7% in assay [5]; -32.2% in assay [6].

In the case of `O=C(O)Cn1cnc2c(=O)[nH]c(Nc3ccccc3)nc21`, the growth inhibition in assay [1] was 24.4%; in assay [2] it was 9.1%; in assay [3], 34.9%; in assay [4], 5.35%; in assay [5], 15.5%; in assay [6], -17.1%.

On to `O=C(Nc1ccccc1)c1cc([N+](=O)[O-])cc([N+](=O)[O-])c1`, for which the growth inhibition in assay [1] was 9.25%; in assay [2], 16.4%; in assay [3], 15.3%; in assay [4], -24.6%; in assay [5], 9.55%; in assay [6], 0.05%.

On to `O=C(CI)NCC(O)CNC(=O)CI`, for which the growth inhibition was 16.9% in assay [1]; 13.9% in assay [2]; 18% in assay [3]; 27.6% in assay [4]; 9.2% in assay [5]; 36.5% in assay [6].

As to `CC(=O)Nc1cc2c(s1)CCC1CC(=O)NN=C21` (stereo unspecified), the growth inhibition is -12.4% in assay [1]; -25.6% in assay [2]; -31.8% in assay [3]; 1.9% in assay [4]; -9.35% in assay [5]; -11.5% in assay [6].

For `Cc1cccc(C(=O)NCCN(C)C)c1[N+](=O)[O-]`, the growth inhibition in assay [1] is 5.55%; in assay [2], -20.9%; in assay [3], 1.2%; in assay [4] it was 14.9%; in assay [5], -16.4%; in assay [6], 3.35%.

`CCC(C)(O)C(C)(O)CC` (stereo unspecified): the growth inhibition was -6.55% in assay [1]; -13.8% in assay [2]; 15.4% in assay [3]; 17.6% in assay [4]; -13.8% in assay [5]; -8.8% in assay [6].

`CCCNC(=O)N(CCN(C)C)S(=O)(=O)c1ccc(Cl)cc1`: the growth inhibition in assay [1] was -38.9%; in assay [2] it was -6.75%; in assay [3], -13.6%; in assay [4] it was -18.9%; in assay [5], -21.1%; in assay [6], -17.4%.

`CCCCCCC(=O)OCC`: the growth inhibition is 16.3% in assay [1]; -3.4% in assay [2]; -4.7% in assay [3]; 0.9% in assay [4]; 12.9% in assay [5]; 14.2% in assay [6].

Turning to `O=CNc1ncccn1`, the growth inhibition is -6.95% in assay [1]; 1.3% in assay [2]; 7.25% in assay [3]; -2.05% in assay [4]; -2.2% in assay [5]; -7.75% in assay [6].

Regarding `c1ccc2c(c1)CCN2CCN1CCc2ccccc21`, the growth inhibition is 9.4% in assay [1]; -12.4% in assay [2]; 20.1% in assay [3]; -7.6% in assay [4]; 40.2% in assay [5]; 11.6% in assay [6].

In the case of `CC1=CC(=O)C(CN(C)C)(CN(C)C)C(C)(C)C1`, the growth inhibition in assay [1] was 4.85%; in assay [2], 9.35%; in assay [3] it was 7.65%; in assay [4], 0.25%; in assay [5], -1.65%; in assay [6], 13.1%.

On to `O=C(CCCCCCC(=O)ON1C(=O)CCC1=O)ON1C(=O)CCC1=O`, for which the growth inhibition in assay [1] is -16.9%; in assay [2], -3.55%; in assay [3], -16.8%; in assay [4], 13.8%; in assay [5] it was -24.4%; in assay [6] it was -4.1%.

Take `CC[N+](C)(CC)CCl`: the growth inhibition in assay [1] was -49.2%; in assay [2] it was -17.9%; in assay [3], -20.8%; in assay [4] it was -45.4%; in assay [5], 7.6%; in assay [6], -1.65%.

Consider `COc1ccc2c(Cc3ccccc3O)cncc2c1O`, for which the growth inhibition in assay [1] is 0.9%; in assay [2] it was 2.25%; in assay [3] it was -4.75%; in assay [4] it was -3.5%; in assay [5], -5.9%; in assay [6] it was 14.8%.

Turning to `COC(=N)CCCl`, the growth inhibition in assay [1] is -1.3%; in assay [2], -3.95%; in assay [3] it was 10.8%; in assay [4], 7.2%; in assay [5] it was -4.55%; in assay [6], 1.5%.

In the case of `COCCCNC(=S)N/N=C/c1ccccc1O`, the growth inhibition is -2.4% in assay [1]; -31.1% in assay [2]; 16.6% in assay [3]; 12.2% in assay [4]; 11.2% in assay [5]; 4% in assay [6].

Turning to `CC(CO)(NC(=O)c1ccccc1)C(=O)O` (stereo unspecified), the growth inhibition in assay [1] was 13.4%; in assay [2], 9.25%; in assay [3], 22.5%; in assay [4], 11.1%; in assay [5], 3.45%; in assay [6], 23.4%.

For `CC(C)/C=C\C(=O)CC(C)C`, the growth inhibition in assay [1] is -3.65%; in assay [2], 28.8%; in assay [3] it was 9.35%; in assay [4] it was 5.9%; in assay [5], 17.4%; in assay [6] it was 18.6%.

`CC(=O)NC(c1ccc(F)cc1)(c1ccc(F)cc1)C(F)(F)F`: the growth inhibition in assay [1] was 40.4%; in assay [2] it was 11.1%; in assay [3] it was 42.2%; in assay [4], 35.6%; in assay [5] it was 43%; in assay [6], 40.9%.

As for `CCOC(=O)c1ccccc1[N+](=O)[O-]`, the growth inhibition in assay [1] was 22.8%; in assay [2], 23.4%; in assay [3], 8.7%; in assay [4], -11.7%; in assay [5] it was 6.7%; in assay [6], 18.2%.

Turning to `CNc1nc(Cl)cc2nc(Cl)cn12`, the growth inhibition was -2.15% in assay [1]; 15.8% in assay [2]; -18.6% in assay [3]; -12.1% in assay [4]; 8.3% in assay [5]; 4.55% in assay [6].

Turning to `CCCCCCCCC1CO1` (stereo unspecified), the growth inhibition in assay [1] is 0.9%; in assay [2], 3.55%; in assay [3] it was -10.8%; in assay [4], -19.5%; in assay [5] it was -3.95%; in assay [6], -6.85%.

In the case of `CN(CCCN)CCCN`, the growth inhibition was -41.4% in assay [1]; -11.2% in assay [2]; -32.6% in assay [3]; -55.6% in assay [4]; -28.6% in assay [5]; -21.7% in assay [6].

`CN1CCN(C2CCCc3ccccc3C2=O)CC1` (stereo unspecified): the growth inhibition was 21.9% in assay [1]; -10.6% in assay [2]; 4.75% in assay [3]; -36% in assay [4]; -15.5% in assay [5]; 13.4% in assay [6].
